# Measurements reported in ChEMBL document CHEMBL2218924, “A broad activity screen in support of a chemogenomic map for kinase signalling research and drug discovery” (Biochem J, 2013).
# Columns and labels:
# [1] = biological target: T1, Ephrin type-A receptor 3 (Homo sapiens) (UniProt P29320); conditions: at 10 µM
# T1 sequence (whole entry): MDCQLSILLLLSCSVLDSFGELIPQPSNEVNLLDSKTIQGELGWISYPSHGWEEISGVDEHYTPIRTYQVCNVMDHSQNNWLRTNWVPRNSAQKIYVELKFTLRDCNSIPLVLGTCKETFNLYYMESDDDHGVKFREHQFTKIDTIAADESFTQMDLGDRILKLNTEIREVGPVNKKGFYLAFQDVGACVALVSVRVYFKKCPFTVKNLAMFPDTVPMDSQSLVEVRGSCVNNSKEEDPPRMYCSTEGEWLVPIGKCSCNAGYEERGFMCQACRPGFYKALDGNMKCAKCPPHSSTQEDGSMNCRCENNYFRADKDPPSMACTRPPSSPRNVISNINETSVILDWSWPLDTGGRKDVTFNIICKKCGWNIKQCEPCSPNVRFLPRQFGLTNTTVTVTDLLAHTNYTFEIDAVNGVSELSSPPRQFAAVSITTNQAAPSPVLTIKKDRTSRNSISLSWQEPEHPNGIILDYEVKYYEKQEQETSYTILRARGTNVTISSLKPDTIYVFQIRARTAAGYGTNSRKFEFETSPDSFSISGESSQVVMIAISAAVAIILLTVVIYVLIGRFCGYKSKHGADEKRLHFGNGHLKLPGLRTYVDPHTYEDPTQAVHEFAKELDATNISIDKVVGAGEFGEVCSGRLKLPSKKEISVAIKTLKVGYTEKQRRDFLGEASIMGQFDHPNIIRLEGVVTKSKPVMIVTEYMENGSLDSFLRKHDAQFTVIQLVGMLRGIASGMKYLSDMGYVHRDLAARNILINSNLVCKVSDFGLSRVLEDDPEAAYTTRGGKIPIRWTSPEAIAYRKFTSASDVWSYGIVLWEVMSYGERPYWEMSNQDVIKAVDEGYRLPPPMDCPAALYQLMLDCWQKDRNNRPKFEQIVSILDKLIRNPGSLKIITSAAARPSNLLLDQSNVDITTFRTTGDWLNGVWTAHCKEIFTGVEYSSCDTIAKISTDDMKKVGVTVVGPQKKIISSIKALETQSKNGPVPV
# [2] = biological target: Ephrin type-A receptor 4 (Homo sapiens) (UniProt P54764); conditions: at 1 µM
# [3] = biological target: Ephrin type-A receptor 4 (Homo sapiens) (UniProt P54764); conditions: at 10 µM
# [4] = biological target: Ephrin type-A receptor 5 (Homo sapiens) (UniProt P54756); conditions: at 1 µM
# [5] = biological target: Ephrin type-A receptor 5 (Homo sapiens) (UniProt P54756); conditions: at 10 µM
# [6] = biological target: Ephrin type-A receptor 7 (Homo sapiens) (UniProt Q15375); conditions: at 1 µM
# [7] = biological target: Ephrin type-A receptor 7 (Homo sapiens) (UniProt Q15375); conditions: at 10 µM
# [8] = biological target: T2, Ephrin type-A receptor 8 (Homo sapiens) (UniProt P29322); conditions: at 1 µM
# T2 sequence (whole entry): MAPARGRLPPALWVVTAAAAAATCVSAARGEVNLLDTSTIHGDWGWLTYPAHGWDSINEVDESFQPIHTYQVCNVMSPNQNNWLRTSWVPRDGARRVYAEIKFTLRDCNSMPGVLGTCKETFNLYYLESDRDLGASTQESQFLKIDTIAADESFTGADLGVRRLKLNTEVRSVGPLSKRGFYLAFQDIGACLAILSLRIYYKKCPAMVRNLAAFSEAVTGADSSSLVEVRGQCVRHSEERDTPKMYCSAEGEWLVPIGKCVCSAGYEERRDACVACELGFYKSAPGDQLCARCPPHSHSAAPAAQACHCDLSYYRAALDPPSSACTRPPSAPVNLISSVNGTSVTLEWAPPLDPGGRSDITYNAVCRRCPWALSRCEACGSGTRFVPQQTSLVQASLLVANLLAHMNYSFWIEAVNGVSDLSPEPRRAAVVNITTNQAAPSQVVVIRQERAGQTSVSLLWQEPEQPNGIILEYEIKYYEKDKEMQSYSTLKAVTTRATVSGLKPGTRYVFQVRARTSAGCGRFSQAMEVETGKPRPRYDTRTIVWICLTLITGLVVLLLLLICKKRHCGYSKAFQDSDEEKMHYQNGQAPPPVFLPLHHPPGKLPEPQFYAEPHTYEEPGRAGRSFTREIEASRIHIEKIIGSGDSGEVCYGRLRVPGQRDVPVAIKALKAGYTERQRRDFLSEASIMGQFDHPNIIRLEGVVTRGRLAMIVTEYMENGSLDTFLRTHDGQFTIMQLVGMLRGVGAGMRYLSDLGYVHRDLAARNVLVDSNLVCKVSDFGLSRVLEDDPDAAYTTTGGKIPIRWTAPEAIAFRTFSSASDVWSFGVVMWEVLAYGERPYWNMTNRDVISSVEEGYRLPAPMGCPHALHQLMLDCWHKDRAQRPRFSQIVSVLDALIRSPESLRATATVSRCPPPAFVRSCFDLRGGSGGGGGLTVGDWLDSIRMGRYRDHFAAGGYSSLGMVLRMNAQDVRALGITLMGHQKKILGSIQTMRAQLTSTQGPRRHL
# [9] = biological target: T2, Ephrin type-A receptor 8 (Homo sapiens); conditions: at 10 µM
# [10] = biological target: T3, Ephrin type-B receptor 1 (Homo sapiens) (UniProt P54762); conditions: at 1 µM
# T3 sequence (whole entry): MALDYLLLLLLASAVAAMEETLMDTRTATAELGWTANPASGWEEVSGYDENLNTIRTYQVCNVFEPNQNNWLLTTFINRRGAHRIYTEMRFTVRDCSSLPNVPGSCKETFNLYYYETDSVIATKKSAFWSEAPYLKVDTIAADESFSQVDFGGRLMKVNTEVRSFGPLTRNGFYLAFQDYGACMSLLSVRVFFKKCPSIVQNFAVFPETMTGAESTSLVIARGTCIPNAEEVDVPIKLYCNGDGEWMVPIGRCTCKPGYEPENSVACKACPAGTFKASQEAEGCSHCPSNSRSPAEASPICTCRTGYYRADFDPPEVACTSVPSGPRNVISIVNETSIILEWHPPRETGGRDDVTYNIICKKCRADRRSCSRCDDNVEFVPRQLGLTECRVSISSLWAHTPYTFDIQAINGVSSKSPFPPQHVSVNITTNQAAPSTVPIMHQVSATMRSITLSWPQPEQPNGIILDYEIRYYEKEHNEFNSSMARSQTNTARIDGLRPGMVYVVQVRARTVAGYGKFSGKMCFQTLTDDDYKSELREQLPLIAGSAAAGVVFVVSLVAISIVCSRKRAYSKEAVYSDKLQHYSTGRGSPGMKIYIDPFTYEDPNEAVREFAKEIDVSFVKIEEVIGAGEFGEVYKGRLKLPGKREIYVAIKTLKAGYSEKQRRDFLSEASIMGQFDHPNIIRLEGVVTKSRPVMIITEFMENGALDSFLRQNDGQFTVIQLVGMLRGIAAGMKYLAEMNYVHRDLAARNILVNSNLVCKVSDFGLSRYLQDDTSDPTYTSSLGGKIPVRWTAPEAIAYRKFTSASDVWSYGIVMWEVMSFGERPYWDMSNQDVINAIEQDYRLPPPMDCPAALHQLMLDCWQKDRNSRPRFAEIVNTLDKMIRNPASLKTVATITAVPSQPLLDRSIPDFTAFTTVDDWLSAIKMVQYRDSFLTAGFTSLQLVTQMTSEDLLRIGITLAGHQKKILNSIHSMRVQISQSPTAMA
# Sequence of Ephrin type-A receptor 5 (Homo sapiens) (P54756 whole entry): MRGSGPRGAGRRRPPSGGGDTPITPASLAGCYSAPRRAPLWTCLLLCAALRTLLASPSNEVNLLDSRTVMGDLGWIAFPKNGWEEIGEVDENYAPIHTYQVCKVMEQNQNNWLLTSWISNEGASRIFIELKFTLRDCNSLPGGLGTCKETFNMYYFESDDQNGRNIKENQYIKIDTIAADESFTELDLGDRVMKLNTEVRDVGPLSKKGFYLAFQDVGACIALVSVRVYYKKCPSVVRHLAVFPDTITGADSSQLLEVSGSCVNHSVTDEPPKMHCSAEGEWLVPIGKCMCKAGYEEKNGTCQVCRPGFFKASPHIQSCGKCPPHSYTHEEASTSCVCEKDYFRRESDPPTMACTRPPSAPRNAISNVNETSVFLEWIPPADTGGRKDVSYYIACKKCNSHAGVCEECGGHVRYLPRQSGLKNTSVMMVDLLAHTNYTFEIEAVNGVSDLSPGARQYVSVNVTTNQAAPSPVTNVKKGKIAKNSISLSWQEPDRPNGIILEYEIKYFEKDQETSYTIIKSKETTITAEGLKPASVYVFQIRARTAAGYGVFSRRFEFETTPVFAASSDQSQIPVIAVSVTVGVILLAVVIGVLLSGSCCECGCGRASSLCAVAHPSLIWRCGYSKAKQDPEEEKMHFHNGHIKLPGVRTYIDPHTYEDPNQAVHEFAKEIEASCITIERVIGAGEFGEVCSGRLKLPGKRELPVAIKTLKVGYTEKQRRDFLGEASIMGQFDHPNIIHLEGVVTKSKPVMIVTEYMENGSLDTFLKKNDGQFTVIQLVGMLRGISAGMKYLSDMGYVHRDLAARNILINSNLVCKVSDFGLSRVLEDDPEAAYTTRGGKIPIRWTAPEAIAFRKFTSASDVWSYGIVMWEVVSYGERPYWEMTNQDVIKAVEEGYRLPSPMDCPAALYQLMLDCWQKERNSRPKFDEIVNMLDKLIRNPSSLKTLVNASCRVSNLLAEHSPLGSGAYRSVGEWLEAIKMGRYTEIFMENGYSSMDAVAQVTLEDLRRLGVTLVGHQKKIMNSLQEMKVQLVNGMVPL
# Sequence of Ephrin type-A receptor 7 (Homo sapiens) (Q15375 28-998 limits assumed): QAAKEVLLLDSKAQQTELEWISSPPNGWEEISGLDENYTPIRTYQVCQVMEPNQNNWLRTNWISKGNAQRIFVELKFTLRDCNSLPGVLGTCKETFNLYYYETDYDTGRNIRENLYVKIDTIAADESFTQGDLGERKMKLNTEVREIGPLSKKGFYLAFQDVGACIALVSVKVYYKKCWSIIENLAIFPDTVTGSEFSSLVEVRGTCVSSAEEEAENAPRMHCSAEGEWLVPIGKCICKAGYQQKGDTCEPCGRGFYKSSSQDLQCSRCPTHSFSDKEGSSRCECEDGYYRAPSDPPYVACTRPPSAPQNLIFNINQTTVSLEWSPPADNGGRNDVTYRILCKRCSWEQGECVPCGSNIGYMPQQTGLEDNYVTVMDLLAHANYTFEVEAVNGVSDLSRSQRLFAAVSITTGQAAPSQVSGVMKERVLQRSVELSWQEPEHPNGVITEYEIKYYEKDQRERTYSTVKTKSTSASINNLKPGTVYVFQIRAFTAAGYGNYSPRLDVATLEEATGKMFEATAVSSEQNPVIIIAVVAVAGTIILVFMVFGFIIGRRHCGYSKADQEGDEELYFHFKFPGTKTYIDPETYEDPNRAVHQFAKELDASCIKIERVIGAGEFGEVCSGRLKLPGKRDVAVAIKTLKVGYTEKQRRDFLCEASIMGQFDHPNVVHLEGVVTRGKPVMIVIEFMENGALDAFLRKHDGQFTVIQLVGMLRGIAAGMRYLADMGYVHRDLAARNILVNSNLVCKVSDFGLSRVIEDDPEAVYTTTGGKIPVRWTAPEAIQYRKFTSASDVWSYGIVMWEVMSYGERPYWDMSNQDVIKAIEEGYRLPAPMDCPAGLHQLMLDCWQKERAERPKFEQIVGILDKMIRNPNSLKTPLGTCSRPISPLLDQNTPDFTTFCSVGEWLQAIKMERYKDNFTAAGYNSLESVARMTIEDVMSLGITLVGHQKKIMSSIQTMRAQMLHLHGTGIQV
# Sequence of Ephrin type-A receptor 4 (Homo sapiens) (P54764 whole entry): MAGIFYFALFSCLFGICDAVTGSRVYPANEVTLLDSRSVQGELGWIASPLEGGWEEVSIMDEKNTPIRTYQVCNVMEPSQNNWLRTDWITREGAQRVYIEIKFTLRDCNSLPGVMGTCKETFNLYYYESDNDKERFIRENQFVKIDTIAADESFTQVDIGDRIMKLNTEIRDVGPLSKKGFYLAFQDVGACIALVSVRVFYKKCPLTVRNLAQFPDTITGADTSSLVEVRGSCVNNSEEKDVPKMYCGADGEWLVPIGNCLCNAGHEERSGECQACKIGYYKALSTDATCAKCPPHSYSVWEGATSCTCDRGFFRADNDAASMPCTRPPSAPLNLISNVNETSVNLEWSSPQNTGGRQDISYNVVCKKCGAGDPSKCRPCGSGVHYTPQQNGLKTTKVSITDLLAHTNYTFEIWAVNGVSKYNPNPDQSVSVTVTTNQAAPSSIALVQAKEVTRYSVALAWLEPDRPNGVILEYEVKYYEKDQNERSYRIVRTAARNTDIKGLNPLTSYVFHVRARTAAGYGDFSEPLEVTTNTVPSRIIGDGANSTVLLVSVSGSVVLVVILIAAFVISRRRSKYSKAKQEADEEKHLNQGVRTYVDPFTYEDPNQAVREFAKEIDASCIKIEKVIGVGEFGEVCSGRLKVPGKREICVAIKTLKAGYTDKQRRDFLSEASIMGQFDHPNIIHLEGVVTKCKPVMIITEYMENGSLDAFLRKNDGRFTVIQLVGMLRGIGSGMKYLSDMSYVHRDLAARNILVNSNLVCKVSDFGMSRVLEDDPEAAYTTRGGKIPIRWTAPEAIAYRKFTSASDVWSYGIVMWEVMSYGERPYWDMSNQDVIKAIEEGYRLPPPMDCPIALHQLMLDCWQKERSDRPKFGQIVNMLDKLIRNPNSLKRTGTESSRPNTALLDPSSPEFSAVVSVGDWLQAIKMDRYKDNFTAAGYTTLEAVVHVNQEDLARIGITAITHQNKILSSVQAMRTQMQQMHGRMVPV
smiles,measurement,setting,value
O=C1NC(=O)c2c1c1c3ccccc3[nH]c1c1[nH]c3cc(Br)ccc3c21,residual activity,[1],86%
same,residual activity,[2],104%
same,residual activity,[3],92%
same,residual activity,[4],111%
same,residual activity,[5],91%
same,residual activity,[6],99%
same,residual activity,[7],93%
same,residual activity,[8],95%
same,residual activity,[9],88%
same,residual activity,[10],106%
